Most compounds without a hit are left out; they make up all but 0.65% or so of the library.
SARS PLP yeast – qHTS of Yeast-based Assay for SARS-CoV PLP; hit rate 0.19% among 330,000; Potency, µM (series often up to 32.9 µM), without a hit: top-dose activity, positive = growth rescue, actives largely listed as activators; S. cerevisiae expressing SARS-CoV PLpro, growth rescue; further: 0% is about no effect; nearly all actives have a fitted effect of over 55% in size
NS1 inh – qHTS Assay for Inhibitors of Influenza NS1 Protein Function; Potency, µM (doses to about 46.1 µM), for the others: at the top dose activity, positive = more growth; hit rate 0.4% among 270,000; further: actives are rising curves; nearly all actives have a fitted effect of over 50% in size
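S. cerevisiae expressing influenza A NS1, grown in glucose, washed, then diluted 1:100 into pH 6.0 -URA galactose medium with 23 nl compound. Growth recovery read as OD600; NS1-free strain serves as control.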
AMA1 RON2 block – qHTS for Inhibitors of AMA1-RON; Towards Development of Antimalarial Drug Lead: Primary Screen. AlphaScreen AMA1-biotinylated RON2 peptide binding. Potency, µM (doses to about 58.2 µM), for inactives: top-dose activity change, negative = inhibition, most hits filed as inhibitors. hit rate 0.2% among 360,000. AID 720542, 2013; active means well fitted inhibition curve with a large enough effect; inconclusive means small, poorly fitted or top-dose-only effect; inactive means no such curve, though single readings can be large or run the other way;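 further: 0% = vehicle wells and -100% = peptide control; nearly all actives have a fitted effect of over 45% in size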
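AMA1 (3D7) with his tag at 25 nM final met compounds first, then biotinylated RON2 peptide at 25 nM; detection used donor plus acceptor beads, 10 µg/mL apiece, read by AlphaScreen after 30 min at room temperature.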
* = called active by the depositor; u = inconclusive; x = no result shown; [ ] = another dose, or the depositor's remark. Unless noted, the call rests on the fitted dose curve. Potency means the concentration at half of the fitted maximal effect.

SMILES	SARS PLP yeast	NS1 inh	AMA1 RON2 block
C[C@@H]1CN([C@H](C)CO)C(=O)CCCn2cc(nn2)CO[C@H]1CN(C)C(=O)Cc1ccccc1	x	x	6%
CC(=O)c1cccc(NC(=O)C(OC(=O)c2cccc(S(=O)(=O)N(C)c3ccccc3)c2)c2ccccc2)c1 (configuration not stated)	3%	u	-3%
Cc1c(Cl)cccc1NC(=O)c1cc(-c2ccc(O)cc2)on1	x	-83%	x
O=c1ccn([C@@H]2O[C@H](COP(=O)(O)OP(=O)(O)O)[C@@H](O)[C@H]2O)c(=O)[nH]1	x	6%	x
O=C(NCc1ccc2c(c1)OCO2)c1ccncc1	16µM*	-3%	-6%
O=C1CC(N2CCN(S(=O)(=O)c3ccccc3F)CC2)C(=O)N1c1ccccc1F (configuration not stated)	x	x	32µM*
CCCCNC(=S)N/N=C/c1ccccc1F	13µM*	-5%	34%
CC(NC(=S)Nc1ccccc1OC(F)F)C(C)(C)C (configuration not stated)	11µM*	-8%	-1%
CS(=O)(=O)c1ccc(C(=O)OC2CCOC2=O)cc1[N+](=O)[O-] (configuration not stated)	2%	0%	7%
COc1cc(OC)c(OC)cc1/C=C1\CC(C)C/C(=C\c2cc(OC)c(OC)cc2OC)C1=O (configuration not stated)	-2%	23%	32µM*
CCCNC[C@H](O)COc1ccccc1C(=O)CCc1ccccc1	x	-17%	x
Cc1ccc(S(=O)(=O)N2CCOCC2)cc1NC(=O)COC(=O)c1ccc(Cl)nc1	3%	x	5%
O=C(CSc1ccc(-c2ccccn2)nn1)Nc1nccs1	2%	x	-7%
CN1CCN(C(CNC(=O)C(=O)NC2CCCC2)c2ccc(F)cc2)CC1 (configuration not stated)	1%	x	14%
c1coc(-c2nnc(-c3ccco3)nn2)c1	-9%	9%	16µM*
CS(=O)(=O)N(Cc1ccco1)CC(O)Cn1cc(C=O)c2ccccc21 (configuration not stated)	10µM*	-2%	-1%
CC(C)(C)c1ccc(CC(=O)N2CCC2(C)C(=O)Nc2cccc3cccnc23)cc1 (configuration not stated)	x	x	-6%
Cc1ccc(Cl)cc1NC(=O)CON=C(N)c1ccccc1	-3%	x	-8%
COc1ccc(CNC(=O)c2ccc3c(c2)N(C)C(=O)CS3=O)cc1 (configuration not stated)	2%	14µM*	2%
COc1ccccc1NC(=O)CCC(=O)Nc1ccccc1OC	1%	3%[9.22 µM]	11%
NC(=O)C1CCN(c2nc(C3CC3)nc3c2nnn3Cc2ccccc2Cl)CC1	19%	-9%	-2%
COc1ccc(-c2cc(C(F)(F)F)nc(S(=O)(=O)CCCC(=O)Nc3cccnc3Cl)n2)cc1OC	-2%	x	-8%
CC(=O)NCc1ccc(C(=O)CCl)cc1	4%	x	-9%
O=C(Nc1ccc(F)cc1F)N1CCN(CCc2ccccc2)CC1	0%	1%	3%
Cn1c(=NC(=O)c2ccc(S(=O)(=O)N3CCCc4ccccc43)cc2)sc2cc(S(C)(=O)=O)ccc21	u	12%	0%
SMILES	SARS PLP yeast	NS1 inh	AMA1 RON2 block
N=c1n(Cc2ccccc2)c2ccccc2n1CC(O)COc1ccccc1 (configuration not stated)	22µM*	-5%	-10%
CC(=O)O[C@]1(C(C)=O)CC[C@H]2C3C=C(Cl)C4=CC(=O)[C@@H]5C[C@H]5[C@]4(C)C3CC[C@@]21C (some centres not stated)	x	-7%	x
Cc1oc(-c2ccccc2Cl)nc1CS(=O)CC(=O)NCc1cccs1 (configuration not stated)	2%	-7%	-1%
O=C(NCc1ccccc1C(F)(F)F)c1cccc2c1C(=O)c1ccc(N3CCC(N4CCCCC4)CC3)cc1S2(=O)=O	x	x	4%
CCCCn1c(C)cc2c(c1=O)C1O[C@](c3ccc(OC)cc3)(Cc3cc(OC)c(OC)cc31)O2	6%[6.58 µM]	10%	x
Cc1ccc(N2C(=O)NC(=O)/C(=C/c3cnc(-c4ccccc4)nc3)C2=O)cc1C	13µM*	5%	16%
Cc1ccccc1N=Nc1ccc(O)c2ncccc12	3.5µM*	-16%	26%[11.6 µM]
CC(C)C[C@@H]1NC(=O)N(CCCn2ccnc2)C1=O	0%	2%	-3%
O=Cc1cn(CC(O)Cn2cc(C=O)c3ccccc32)c2ccccc12	-1%	-6%	3%
CSc1nc(N(C)CCO)c2sc3nc(-c4ccco4)c4c(c3c2n1)CCC4	1%	u	12µM*
Oc1ccc(CNc2ccccc2)c2cccnc12	10µM*	-7%	-74%
C/C(=N\NC(=O)c1ccc(C)cc1)c1c(C)[nH]n(-c2ccccc2)c1=O	u	-38%	56%
Cc1cc(Cc2cc(C)c(N)cc2C)c(C)cc1N	0%	3%	-15%
O=C(N/N=C\c1c(O)ccc2ccccc12)c1ccc(O)cc1	13µM*	6%	126%
CCN(CC)c1ccc2c(-c3ccc(S(=O)(=O)O)cc3S(=O)(=O)[O-])c3ccc(=[N+](CC)CC)cc-3oc2c1	-4%	10%	14µM*

Assay outcomes (PubChem BioAssay)
